Bioassay records: PubChem, National Center for Advancing Translational Sciences (NCATS)
Most compounds without a hit are left out; they make up all but 3.3% or so of the library.
Tau fil binding = binders of human tau filaments; 71,000 compounds, 2% hits; recombinant tau filaments, thioflavin S fluorescence, 15 h; filaments grown with octadecylsulfate alongside compound; P10636; Potency, µM (titrated, usually from 57.1 µM), for the others: top-dose activity change, negative = inhibition; AID 596;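 note: potency is the fitted concentration of half-maximal effect; % is set by controls: 0 for no effect and ±100 for the full control effect; actives lower thioflavin S fluorescence by blocking filaments or displacing dye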
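Recombinant tau protein (human, 1 uM final) plus 30 uM ODS in HEPES pH 7.4 with NaCl, DTT and thioflavine S. Compound present from the start; fluorescence at 510 nm after 15 h, 37 C.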
DNA Pol III inh = inhibitors of bacterial DNA polymerase III holoenzyme | Potency, µM (doses to about 57.1 µM), without a hit: top-dose activity change, negative = inhibition | AID 603 | reconstituted DNA polymerase III holoenzyme replication, biochemical | 71,000 compounds, 0.25% hits; note: potency is the fitted concentration of half-maximal effect; % is set by controls: 0 for no effect and ±100 for the full control effect
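Reconstituted *E. coli* holoenzyme (0.35 nM Pol III, 1 nM beta, 154 nM SSB, 2 nM primase) was preincubated with compound for 15 min at RT. Synthesis on 1.4 nM ssM13Gori ran 35 min, then was stopped with PicoGreen/EDTA and read as dsDNA fluorescence.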
BRCT inh red = BRCT-phosphoprotein interaction inhibition (red fluorophore); P38398; BRCT-phosphopeptide binding, red fluorescence polarization; Potency, µM (doses to about 76.9 µM), for the others: at the top dose activity change, negative = inhibition, usual class: inhibitors; 75,000 compounds, 0.03% hits; note: % is set by controls: 0 for no effect and ±100 for the full control effect
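Fluorescence polarization: 100 nM His-tagged BRCA1 BRCT with 100 nM TAMRA-labelled phospho-BACH1 decapeptide, phosphate buffer pH 7.3 with 150 mM NaCl, DTT, 0.01% Tween 20; 12 min RT. Binding inhibition seen as FP decrease.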
BRCT inh green = inhibitors of human BRCA1 BRCT-phosphoprotein interaction (green fluorophore). P38398. BRCA1 BRCT-phosphopeptide binding, green fluorescence polarization. Potency, µM (series often up to 76.9 µM), inactives show top-dose activity change, negative = inhibition, hits mostly inhibitors. 75,000 compounds, 0.05% hits. AID 875;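 note: potency is the fitted concentration of half-maximal effect; plate controls were peptide without protein for full effect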
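Compounds were incubated for 12 min at room temperature with a complex of 100 nM fluorescein-tagged pBACH1 decapeptide and 250 nM His-tagged BRCT protein. Buffer was phosphate pH 7.3 with EDTA, DTT and Tween 20. Disruption of binding lowers the polarization signal.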
YjeE inh = displaces an ADP probe from E. coli YjeE (TsaE) | purified YjeE enzyme, qHTS inhibition assay | Potency, µM | 71,000 compounds, 0.05% hits | AID 605
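Fluorescence polarization of a BODIPY Texas Red–ADP probe (2 uM) bound to purified YjeE (10 uM) was read after 15 min room-temperature incubation with compounds. Loss of polarization marks inhibitors; ADP serves as titrated control.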
15-hLO inh = 15-hLO (ALOX15) enzyme inhibition. AID 887. 74,000 compounds, 1.4% hits. P16050. purified 15hLO-1, xylenol orange hydroperoxide absorbance. Potency, µM (series often up to 57.1 µM), inactives show at the highest dose activity change, negative = inhibition, usual class: inhibitors; note: potency is the fitted concentration of half-maximal effect; % is set by controls: 0 for no effect and ±100 for the full control effect; nearly all actives have a fitted effect of over 55% in size
Target sequence (P16050 whole entry, looked up): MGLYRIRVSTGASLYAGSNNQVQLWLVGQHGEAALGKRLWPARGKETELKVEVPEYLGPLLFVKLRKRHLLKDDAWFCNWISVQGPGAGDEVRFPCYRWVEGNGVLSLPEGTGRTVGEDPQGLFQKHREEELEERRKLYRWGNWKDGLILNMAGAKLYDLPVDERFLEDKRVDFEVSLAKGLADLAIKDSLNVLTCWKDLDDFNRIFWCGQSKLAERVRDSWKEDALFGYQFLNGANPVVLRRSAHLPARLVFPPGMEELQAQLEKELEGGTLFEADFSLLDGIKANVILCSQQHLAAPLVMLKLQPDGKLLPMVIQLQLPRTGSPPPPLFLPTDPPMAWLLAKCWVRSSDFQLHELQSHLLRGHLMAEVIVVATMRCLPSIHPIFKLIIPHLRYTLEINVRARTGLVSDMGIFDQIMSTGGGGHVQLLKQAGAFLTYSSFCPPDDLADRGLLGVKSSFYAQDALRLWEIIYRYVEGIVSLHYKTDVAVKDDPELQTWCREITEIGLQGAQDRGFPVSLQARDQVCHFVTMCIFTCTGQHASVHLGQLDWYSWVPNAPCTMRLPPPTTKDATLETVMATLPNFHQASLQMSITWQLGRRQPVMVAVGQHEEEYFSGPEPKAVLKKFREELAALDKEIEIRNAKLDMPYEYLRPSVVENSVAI
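Hydroperoxide formed from arachidonic acid (50 uM) by purified human 15hLO-1 (40 nM) oxidizes ferrous iron, and the ferric-xylenol orange complex is read at 573 versus 405 nm. Compounds were preincubated 15 min; reaction ran 6 min at room temperature.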
tau ThS displ = displaces Thioflavin S from human tau filaments; AID 911; Potency, µM; shares compounds with Tau fil binding; recombinant tau filaments, Thioflavin S fluorescence displacement; 60 compounds, 40% hits; calls by dose curve
aSyn ThS bind = alpha-synuclein fibril binding by ThS displacement | shares compounds with Tau fil binding | recombinant alpha-synuclein fibrils, ThS fluorescence displacement | Potency, µM | 60 compounds, 40% hits; calls by dose curve
Abeta ThS displ = compounds binding human beta amyloid fibrils, displacing Thioflavin S; shares compounds with Tau fil binding; Potency, µM; Abeta1-42 fibrillization, thioflavin S fluorescence, overnight 37 C; 60 compounds, 50% hits; calls by dose curve
Numbers without * were called inactive; i = inactive; u = inconclusive; x = no result shown; ! = repeats disagree; [ ] = another dose, or the depositor's remark. Unless noted, calls come from the whole dose curve; as a rule, active = well fitted curve in the direction sought with a large enough effect; inconclusive = small, poorly fitted or top-dose-only effect, or another doubt; inactive = no such curve, though single readings can be large; an effect the other way counts as inactive or inconclusive.

SMILES	Tau fil binding	DNA Pol III inh	BRCT inh red	BRCT inh green	YjeE inh	15-hLO inh	others
Cn1cnc([N+](=O)[O-])c1Sc1nc(N)nc2c1ncn2[C@H]1C[C@H](O)[C@@H](CO)O1	-1%[11.4 µM]	-2%[11.4 µM]	0%[15.4 µM]	-3%[15.4 µM]	i	17%[11.4 µM]
CCOC(=O)NC[C@H](Cc1ccc(OCCc2nc(-c3ccccc3)oc2C)cc1)N/C(C)=C\C(=O)c1ccc(C(F)(F)F)cc1	x	x	-3%	-1%	x	u
O=C(Nc1ccc(N2CCOCC2)cc1)Nc1ccc2nc(-c3ccco3)c(-c3ccco3)nc2c1	0.79µM*	-6%	0%	0%	i	4µM*	tau ThS displ=1.2µM*;aSyn ThS bind=1.9µM*;Abeta ThS displ=1.2µM*
CC(=O)c1ccc2c(c1)Nc1ccccc1S2	2µM*	-4%	-1%	2%	i	u	tau ThS displ=7.7µM*;aSyn ThS bind=6µM*;Abeta ThS displ=9µM*
CCCCCCOC(=O)C(C#N)c1nc2ccccc2nc1N1CCN(C)CC1 (stereo unspecified)	1µM*	-2%	-1%	0%	i	-16%	tau ThS displ=2.8µM*;aSyn ThS bind=1.8µM*;Abeta ThS displ=0.79µM*
CN(C)C(=O)c1ccc(-c2ccc3ncnc(Nc4ccccc4)c3c2)cc1	-8%	0%	2%	1%	i	4%
CO[C@@H]1COC(=O)C/C=C\[C@H](C)[C@H](OC)COC(=O)[C@H]2CCCN2C(=O)C/C=C\[C@H]1C	x	x	1%[15.4 µM]	-1%[15.4 µM]	x	4%[11.4 µM]
CCc1nnc2n1N=C(c1ccc(-c3ccc(Cl)cc3Cl)o1)CS2	25µM*	1%	-1%	0%	i	u
c1ccc(CN2CCC3(CC2)SSC2(CCN(Cc4ccccc4)CC2)SS3)cc1	-6%[11.4 µM]	-10%[11.4 µM]	1%[15.4 µM]	-3%[15.4 µM]	i	4%[11.4 µM]
Nc1ccc2c(c1)C(=O)c1ccccc1C2=O	1.6µM*	-13%	0%	-5%	i	-11%
COC(=O)c1ccc(N/C(C)=C/C(=O)c2ccc(C)o2)cc1	-3%	-1%	1%	0%	i	-3%
CCc1cc2c(nc1CC)CCN(CC/C(C)=N/OC[C@@H](C)[C@H](OCc1ccccc1)C(C)C)C2	x	x	2%[15.4 µM]	1%[15.4 µM]	x	1%[11.4 µM]
CCOc1ccc(CNc2ccc(N3CCCC3)cc2)cc1	5µM*	-7%	-3%	2%	i	3.2µM*	tau ThS displ=i;aSyn ThS bind=u;Abeta ThS displ=4.3µM*
CCc1ccc2[nH]c(=O)c(CN(CCCN3CCOCC3)C(=O)Nc3ccc(F)cc3)cc2c1	4%	-3%	-2%	9%	i	16µM*
C/C(CCN1CCCc2nc(C)c(C)cc21)=N\O[C@@H](C)c1cn([C@@H]2COC[C@@H]2O)nn1	x	x	1%[15.4 µM]	-2%[15.4 µM]	x	-13%[11.4 µM]
CCC1=C2CC[C@H]3C(=O)N(C)C(=O)[C@H]3[C@H]2[C@@]2(C)C(=NCC(=O)OC)OC(=O)N2C1=O	x	x	1%	0%	x	x
O=C1CC(N2CCN(c3ccc(O)cc3)CC2)C(=O)N1Cc1cccs1 (stereo unspecified)	-21%	-5%	0%	0%	i	13µM*
O=c1c(-c2ccc(O)cc2)coc2cc(O)ccc12	u	5%	0%	0%	i	5%
NC1=C2NC=N[C@@H]2N(C/C=C\c2ccccc2)C=N1	12%[11.4 µM]	-10%[11.4 µM]	-3%[15.4 µM]	-1%[15.4 µM]	i	8%[11.4 µM]
CCNC(=O)[C@@H]1O[C@@H](n2cnc3c(NCc4ccccc4)ncnc32)[C@@H](O)[C@H]1O	10%	1%	x	x	i	x
C[C@@H]1NC(=O)C/C=C\[C@@H](C)[C@@H]2C=C[C@H](O)[C@@H](COC(=O)[C@H](C)NC(=O)C/C=C\[C@@H](C)[C@@H]3C=C[C@H](O)[C@@H](COC1=O)O3)O2	x	x	1%[15.4 µM]	-8%[15.4 µM]	x	3%[11.4 µM]
CC(=O)Oc1cc(-c2coc3cc(OC(C)=O)c(OC(C)=O)c(OC(C)=O)c3c2=O)cc(OC(C)=O)c1OC(C)=O	x	x	0%	-1%[3.08 µM]	x	16µM*
Nc1ccc(O)c(-c2nc3ccccc3s2)c1	3.2µM*	-7%	1%	-1%	i	u	tau ThS displ=u;aSyn ThS bind=u;Abeta ThS displ=9.2µM*
Cn1c(=Nc2ccc(N3CCOCC3)cc2)ccc2ccccc21	2µM*	-6%	-1%	-2%	i	7%	tau ThS displ=u;aSyn ThS bind=i;Abeta ThS displ=i
O=C(Nc1ccc(N2CCN(C(=O)c3ccc(Cl)cc3)CC2)cc1)c1ccc(Br)o1	25µM*	5%	1%	-1%	i	-29%
SMILES	Tau fil binding	DNA Pol III inh	BRCT inh red	BRCT inh green	YjeE inh	15-hLO inh	others
N=c1c(C(=O)NCc2ccc3c(c2)OCO3)cc2c(=O)n3ccccc3nc2n1Cc1cccnc1	u	-11%	-2%	4%	i	u	tau ThS displ=u;aSyn ThS bind=7.4µM*;Abeta ThS displ=10µM*
O=C(O)CCC(O)=C1S(=O)(=O)OCCOS1(=O)=O	10%[11.4 µM]	-11%[11.4 µM]	1%[15.4 µM]	-1%[15.4 µM]	i	14%[11.4 µM]
Oc1ccccc1C1Nc2cccc3cccc(c23)N1	3.2µM*	-15%	-2%	-3%	i	20µM*	tau ThS displ=3.3µM*;aSyn ThS bind=8µM*;Abeta ThS displ=3.8µM*
Cc1ccc(C[C@H](Cc2nc3ccccc3[nH]2)c2nc3ccccc3[nH]2)cc1	124%	-4%	x	x	i	x
Cc1ccc(N)cc1O	4%	-3%	0%	1%	i	-28%
N=C1C=CC(=C(c2ccc(N)cc2)c2ccc(N)cc2)C=C1	1.3µM*	-15%[11.4 µM]	1%[15.4 µM]	6%[15.4 µM]	u	5%[11.4 µM]	tau ThS displ=1.6µM*;aSyn ThS bind=2.3µM*;Abeta ThS displ=0.51µM*
COc1ccc2c3c(cccc13)NN=C2C	16µM*	32µM*	-5%	-7%	i	13µM*
COC(=O)C/C=C\[C@@H](C)[C@@H](/C=N\O[C@@H](C)c1cn([C@H]2COC[C@H]2O)nn1)OC	x	x	0%[15.4 µM]	0%[15.4 µM]	x	-2%[11.4 µM]
S=C(c1ccc(N2CCOCC2)cc1)N1CCOCC1	6%	4%	-1%	-1%	i	u
CC(C)c1cc(Nc2cccc(O)c2)cc(C(C)C)c1O	7.9µM*	-3%	-5%	0%	i	10µM*	tau ThS displ=4.9µM*;aSyn ThS bind=3.6µM*;Abeta ThS displ=3.5µM*
NC(=O)NCC12CC3CC(CC(C3)C1)C2	9%	-1%	-1%	0%	i	3%
COC1C(O)COC1/C=C/c1ccccc1 (stereo unspecified)	x	x	0%[15.4 µM]	1%[15.4 µM]	x	1%[11.4 µM]
